TTR transcr act: TTR transcription activation, primary screen | SH-SY5Y TTR promoter Gaussia luciferase, luminescence; 100% = recombinant luciferase protein wells | activation, % at 16.7 µM | hit rate 1.3% among 92,000 | AID 1117267;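 active = activation above the mean of all tested compounds plus 3 SD, cut at about 9.5% in these data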;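 also: cells exposed to compounds for one day before reading; 0% = median of all test compound wells on the plate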
HuH7 TTR inh: HuH7 TTR transcription inhibition, counter-screen; shares compounds with TTR transcr act; HuH7 TTR promoter-Gaussia luciferase reporter, luminescence; inhibition, % at 16.7 µM; hit rate 4% among 1,100; AID 1117279;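 active = average inhibition above the solvent-only control wells' mean plus 3 SD, cut at about 15% in these data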;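 also: 0% = cells with DMSO only and 100% = cells with inhibitor control FD; inhibitors lower well luminescence so higher value means more inhibition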
TTR up confirm: confirmation of human transthyretin transcription activators | shares compounds with TTR transcr act | SHSY5Y TTR promoter Gaussia luciferase, luminescence; 100% = purified Lucia enzyme wells, no cells | activation, % at 16.7 µM | 1,100 tested, under 10 active;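 active = mean activation above a set limit taken from the earlier primary screen, cut at about 11% in these data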;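 also: 0% = DMSO-treated cells and 100% = recombinant Lucia luciferase without cells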
An asterisk follows results filed as active. Only a selection was taken, and hits are over-represented in it overall.

SMILES	TTR transcr act	others
COc1ccc([C@@H]2CC=C(C(=O)O)[C@H](c3ccccc3F)N2S(=O)(=O)c2ccccc2C)cc1	14.2*	HuH7 TTR inh=16.4*;TTR up confirm=-0.8
COC(=O)[C@]12C[C@H](CC(=O)NCc3cccs3)C(=O)N(Cc3ccc4c(c3)OCO4)C1=C[C@H](C(C)C)O[C@@H]2C1CC1	-0.2
COc1ccc(N(CC(=O)Nc2c(C)n(C)n(-c3ccccc3)c2=O)S(=O)(=O)c2ccc(F)cc2)cc1	-0.2
Cc1cc(NC(=O)CSc2n[nH]c(-c3cccs3)n2)no1	4.0
COc1ccc(C(=S)N2CCCC2)cc1Br	1.4
O=C(O)CSCC(=O)N1CCCCC1	-1.1
CCOC(=O)Cc1csc(NC(=O)COc2ccc3c(c2)CCC3)n1	13.6*	HuH7 TTR inh=-24.4;TTR up confirm=-0.4
CC(C)N1CCCCC(NC(=O)c2ccc(Cl)cc2Cl)C1=O (stereo not drawn)	-1.7
CCC[C@H]1[C@@H](OC(=O)NCc2cccc(Cl)c2)CC[C@@]23CCCN2C(=O)CCC[C@@H]13	-2.1
CCCc1cc(=O)[nH]c(Nc2ccc(O)cc2)n1	18.7*	HuH7 TTR inh=0.1;TTR up confirm=0.9
C#CCNC(=O)C[C@H]1C(=O)N(CCCOC)C2=CCCCC[C@]21C(=O)OC	0.3
Nc1c(C(=O)N2CCN(CCc3ccccc3)CC2)cnn1-c1ccccc1	-1.5
COC(=O)[C@]12C[C@H](CC(=O)N3CCN(C(=O)C4CC4)CC3)C(=O)N(Cc3ccc(Cl)cc3Cl)C1=C[C@H](C(C)C)O[C@@H]2C1CC1	-1.8
CCCCC(c1nnnn1C1CCCC1)N1CCN(C2CCCC2)CC1 (stereo not drawn)	17.0*	HuH7 TTR inh=-15.3;TTR up confirm=-0.2
CCOC(=O)[C@@]12CCCC3=C1N(CCC3)C(=O)[C@H]2CC(=O)N1CCOCC1	0.7
Cc1ccc([C@H]2C(C(=O)O)=CC[C@@H](c3ccc(Cl)cc3)N2S(=O)(=O)c2ccc(C)cc2)cc1	-3.3
CNC(=O)C1CC(=O)N(CCCc2ccccc2)C(=Nc2ccccc2)S1 (stereo not drawn)	-0.1
CCOC(=O)C1CCN(C(=O)CN(c2ccc(Cl)c(C(F)(F)F)c2)S(C)(=O)=O)CC1	-2.9
O=C(c1ccccc1)N1CCN(C(=S)NCCc2ccccc2)CC1	-1.1
COc1ccc2[nH]c3c(Cl)ncnc3c2c1	16.5*	HuH7 TTR inh=19.4*;TTR up confirm=-0.9
COc1ccc(N2C(=O)C3C4C=CC(C4)C3C2=O)nn1 (stereo not drawn)	0.5
Cc1ccc(C(C)C)c(OCC(=O)OCC(=O)c2c(N)n(C)c(=O)n(C)c2=O)c1	-1.0
CC(C)OC(=O)C1=CNCC(C)(C)c2c1[nH]c1cc(F)ccc21	-1.2
COC(=O)[C@]12C[C@H](CC(=O)NCCCN3CCCC3=O)C(=O)N(Cc3ccco3)C1=C[C@H](C1CCCC1)O[C@@H]2C	-0.2
N#CCCN(Cc1ccccc1)S(=O)(=O)c1cccs1	0.2
SMILES	TTR transcr act	others
C[C@@H]1CN([C@@H](C)CO)C(=O)CCCn2cc(nn2)CO[C@H]1CN(C)C(=O)Nc1ccc(F)cc1	1.9
COc1ccccc1OCCN1C(=O)S/C(=C\c2ccco2)C1=O	10.1*	HuH7 TTR inh=-12.7;TTR up confirm=-0.1
COc1cc(C(=O)NC(=S)Nc2ccc3ccccc3c2)cc(OC)c1OC	2.0
Cc1ccc(NC(=O)COC(=O)C2CC2)c(Br)c1	-0.4
COc1ccc2[nH]c3c(N4CCc5ccccc5C4)ncnc3c2c1	-6.2
CCOC(=O)[C@]12CCCC=C1N(CCCOC)C(=O)[C@@H]2CC(=O)NCc1ccccc1	-0.9
C[C@H](NC(=O)OCc1ccccc1)P(=O)(O)O	-0.7
CN(Cc1ccccc1)C(=O)OCc1cn(Cc2ccc(F)cc2F)nn1	0.2
COc1cc(/C=C/C(=O)O)cc(S(=O)(=O)NCC2CCCO2)c1OC (stereo not drawn)	21.6*	HuH7 TTR inh=-0.1;TTR up confirm=-0.6
COc1cccc(NC(=O)N2CCN(c3nc(-c4cccc(OC)c4)cs3)CC2)c1	-4.1
Clc1ccccc1OCc1nc(-c2ccc(Br)o2)no1	0.8
O=C1c2ccccc2C(=O)N1c1nccs1	-0.3
COc1cc(NC(=O)c2ccc(OC)c([N+](=O)[O-])c2)ccc1NC(=O)c1ccco1	0.4
COc1ccc(NC(=O)c2cccc([N+](=O)[O-])c2)cc1	2.9
COCCn1c(SCC(=O)Nc2cccc(S(N)(=O)=O)c2)nc2ccccc21	3.5
O=C(O)CSC(=S)N1CCCC1	10.4*	HuH7 TTR inh=-4.7;TTR up confirm=-0.3
